Out of some 310,000 compounds screened, about 14,000 (4.5%) showed an effect of 50% or more. The effect is printed as a negative number. This is one part of a sample in which strong results are shown more often than they occur.
Target: human ether-à-go-go-related gene (hERG) potassium channel (human, UniProt Q12809)
Assay: primary screen, population patch clamp on CHO cells stably expressing hERG; higher = less effect of the substance
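Also: peak tail current of the secondary pulse compared with the same well before compound.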

Sequence of human ether-à-go-go-related gene (hERG) potassium channel (Q12809 whole entry, looked up): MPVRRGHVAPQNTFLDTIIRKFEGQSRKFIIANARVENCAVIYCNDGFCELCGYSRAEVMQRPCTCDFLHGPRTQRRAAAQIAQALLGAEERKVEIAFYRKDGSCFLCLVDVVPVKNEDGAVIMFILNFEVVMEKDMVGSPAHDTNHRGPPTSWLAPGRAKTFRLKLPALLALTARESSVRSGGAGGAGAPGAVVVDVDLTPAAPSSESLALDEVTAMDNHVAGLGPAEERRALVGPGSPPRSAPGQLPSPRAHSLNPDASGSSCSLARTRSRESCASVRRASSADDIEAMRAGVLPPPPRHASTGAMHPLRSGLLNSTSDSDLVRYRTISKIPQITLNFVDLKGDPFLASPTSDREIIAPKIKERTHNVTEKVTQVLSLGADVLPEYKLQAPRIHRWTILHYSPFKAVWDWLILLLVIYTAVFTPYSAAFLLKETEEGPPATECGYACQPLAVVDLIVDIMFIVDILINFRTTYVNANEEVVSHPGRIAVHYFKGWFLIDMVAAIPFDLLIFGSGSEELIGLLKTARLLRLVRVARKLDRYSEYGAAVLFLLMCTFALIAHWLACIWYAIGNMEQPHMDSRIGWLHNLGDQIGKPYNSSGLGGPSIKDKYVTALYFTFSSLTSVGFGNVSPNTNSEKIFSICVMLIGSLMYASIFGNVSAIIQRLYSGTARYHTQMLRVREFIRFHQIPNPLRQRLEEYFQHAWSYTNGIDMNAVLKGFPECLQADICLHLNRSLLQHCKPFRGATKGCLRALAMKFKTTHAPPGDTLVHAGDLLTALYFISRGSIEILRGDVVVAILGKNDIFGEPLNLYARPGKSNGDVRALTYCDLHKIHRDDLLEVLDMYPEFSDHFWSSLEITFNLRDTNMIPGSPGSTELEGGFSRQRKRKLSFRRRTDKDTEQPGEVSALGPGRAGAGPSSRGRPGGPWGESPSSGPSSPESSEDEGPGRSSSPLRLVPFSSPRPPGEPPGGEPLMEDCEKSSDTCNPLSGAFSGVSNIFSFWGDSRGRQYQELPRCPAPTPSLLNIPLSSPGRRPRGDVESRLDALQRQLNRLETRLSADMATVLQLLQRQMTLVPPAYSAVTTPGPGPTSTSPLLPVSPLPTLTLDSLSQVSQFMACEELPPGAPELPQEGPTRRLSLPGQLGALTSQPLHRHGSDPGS

| SMILES | hERG current change (%, negative = inhibition) at 10uM [%] |
| --- | --- |
| Cc1nc(N2CCOCC2)c2c(C)c(C(=O)Nc3ccc(C(F)(F)F)cc3)sc2n1 | -34.9 |
| COc1ccc(NS(=O)(=O)c2cc(NC(=O)c3ccc(=O)[nH]c3)ccc2C)cc1 | 15.1 |
| COc1ccc(-c2csc(N)n2)cc1 | -6.71 |
| O=C(NN1C(=O)C2C3C=CC(C4CC34)C2C1=O)c1ccc(Br)cc1 (stereo not shown) | 22.8 |
| CSc1nc(-c2ccccc2)nc2c1COC(C)(C)C2 | 5.03 |
| COc1ccc(C(=O)NC2CCCCC2)cc1OC1CCN(C(C)C)CC1 | -69.7 |
| CCN1CCN(c2oc(COc3ccc(Cl)cc3)nc2C#N)CC1 | -77 |
| Cc1cc(N2CCN(C)CC2)nc2ccc(NC(=O)c3ccccc3F)cc12 | -58.4 |
| CN(Cc1ccccc1)C(=O)C1CCCN(c2ncnc3c2nc2n3CCCCC2)C1 (stereo not shown) | -66 |
| Cc1ccc2oc(C(=O)N(C)Cc3ccc(C)o3)c(C)c2c1 | 10.6 |
| O=C(COc1coc(CN2CCc3ccccc3C2)cc1=O)Nc1cccc([N+](=O)[O-])c1 | 2.89 |
| CC(C)NC(=O)COC(=O)c1cccc(NS(=O)(=O)/C=C/c2ccccc2)c1 | -18 |
| Cc1nc(-c2ccc(C(=O)Nc3cccc(Br)c3)cc2)cs1 | 7.02 |
| COc1cc2nc(SCC(=O)NCc3ccco3)n(Cc3ccc(Cl)cc3)c(=O)c2cc1OC | -3.17 |
| COC(=O)c1cccc(NC(=O)c2ccc3c(c2)C(=O)N(CC2CCCO2)C3=O)c1 (stereo not shown) | -24.3 |
| O=C(Nc1ccc(Cl)cc1)N1CCC(CO)(Cc2ccccc2)CC1 | -46.6 |
| N#Cc1ccccc1S(=O)(=O)N1CCN(CC(=O)NC(=O)NC2CCCCC2)CC1 | -31.6 |
| COc1ccc(NC(=O)CN2CCN(S(=O)(=O)N(C)C)CC2)cc1 | -4.55 |
| Cc1cccn2c(=O)nc(SCC(=O)NCc3ccco3)nc12 | 1.37 |
| COCCCn1c(SCC(=O)NC2CCCCC2)nnc1-c1ccco1 | -3.26 |
| COC(=O)/C(=C\Nc1ccccc1N)c1ncc(C(F)(F)F)cc1Cl | 3.74 |
| Cc1oc(-c2cccs2)nc1CSCC(=O)NC1CC1 | -3.82 |

| SMILES | hERG current change (%, negative = inhibition) at 10uM [%] |
| --- | --- |
| Cc1ccc(NC(=O)CSc2nnc(-c3ccco3)o2)cc1 | 2.91 |
| CCC(=O)N1CCc2cc(S(=O)(=O)CCC(=O)NCc3cccc(OC)c3)ccc21 | 13.8 |
| CC1CN(C(=O)CCC(=O)NCc2ccccc2)c2cc(Cl)ccc2O1 (stereo not shown) | -11.5 |
| CCCn1nc2cc(C(=O)NC3CCCc4ccccc43)ccc2c1OCC (stereo not shown) | -8.93 |
| CCCNC(=O)c1ccc2c(=O)n3c(-c4ccc(C)cc4)csc3nc2c1 | 5.26 |
| COc1ccc(C2CC(c3cccs3)=NN2C(=O)CSc2nc(=O)n3cc(C)ccc3n2)cc1 (stereo not shown) | -64.8 |
| C=CCOc1ccccc1CNCCc1ccc(S(N)(=O)=O)cc1.Cl | -37.2 |
| CCOc1cc2[nH]c(=O)n(CCCN3CCN(c4ccc(OC)cc4)CC3)c(=O)c2cc1OCC | -67.8 |
| CCn1c2ccc(F)cc2c2nnc(SCCN3CCOCC3)nc21 | -41.2 |
| COc1ccc(-c2nc(NC(=O)C3CC(=O)N(Cc4ccco4)C3)sc2C)cc1 (stereo not shown) | -34.3 |
| CN(c1ccccc1)S(=O)(=O)c1cccc(NC(=O)CN2CCCc3ccccc32)c1 | -2.81 |
| Cc1ccc2c(c1)c(/C=C/c1cc[n+](C)cc1)c(C)n2C.[I-] | -10.9 |
| O=P(O)(c1ccccc1)c1ccccc1O | -7.16 |
| CCOC(=O)N1CCN(C(=O)c2cccc(NC3=NC4CS(=O)(=O)CC4S3)c2)CC1 (stereo not shown) | 4.31 |
| Cc1cc(C)cc(NC(=S)N2CCN(CCO)CC2)c1 | 14.3 |
| COc1cc(C(=O)NC2CCCC2)c(Br)c(OC)c1OC | 7.61 |
| Cc1ccc(N(C(=O)c2ccc3c(c2)OCO3)C2C=CS(=O)(=O)C2)cc1 (stereo not shown) | -29.7 |
| Cc1ccccc1C(=O)N1CCC(C(=O)OCc2nc(N)nc(Nc3ccccc3)n2)CC1 | -33.6 |
| CC(C(=O)N(C)Cc1ccccc1)N1CCN(C/C=C/c2ccccc2)CC1 (stereo not shown) | -78.9 |
| COc1ccc(-c2cc(=O)oc3c(C)c(OCC(=O)NCCCn4ccnc4)ccc23)cc1 | -63.8 |
| Cc1cc(C)c2c(Cn3ccnc3)cc(=O)oc2c1 | 1.13 |
| COc1ccc(NC(=S)Nc2cccnc2)c(OC)c1 | 8.2 |

| SMILES | hERG current change (%, negative = inhibition) at 10uM [%] |
| --- | --- |
| Cc1ccc2nc(Cl)c3cc(C(=O)NCCCN4CCCC4)sc3c2c1 | -10.3 |
| CCOCCN1CCN(c2c(CC)c(C)nc3cc(-c4cc(OC)cc(OC)c4)nn23)CC1 | -72.4 |
| CCc1cc(=O)oc2cc(OC(C)C(=O)NCc3ccccn3)ccc12 (stereo not shown) | 14.4 |
| Cn1ncc2c(Nc3cccc(C(=O)O)c3)ncnc21 | 6.66 |
| C=CCNC(=S)Nc1ccc(OC)c(S(=O)(=O)N2CCOCC2)c1 | -10.3 |
| CC(=O)NC1=C(NC2CCS(=O)(=O)C2)C(=O)c2ccccc2C1=O (stereo not shown) | 18.4 |
| Nc1cc(=O)[nH]c(SCC(=O)Nc2ccccc2Sc2ccccc2)n1 | 6.15 |
| Cc1ccc[n+](C2C(c3ccc([N+](=O)[O-])cc3)C(C#N)=C([S-])NC2(O)C2CC2)c1 (stereo not shown) | 0.00258 |
| Cc1sc(-c2c(C#N)c(N)nc3c2CCCCCC3)cc1[N+](=O)[O-] | -4.1 |
| COCCNC(=S)Nc1ccc2nc(N3CCOCC3)cc(C)c2c1 | -0.507 |
| Cn1c(=O)[nH]c(=O)c2c1nc(N1CCNCC1)n2Cc1cccc2ccccc12 | -16.4 |
| Cc1ccc2[nH]c3c(=O)n(CC(=O)NCCCN4CCN(c5ccc(F)cc5)CC4)ncc3c2c1 | 14.8 |
| c1ccc(N2CCN(c3nc4cc5c(cc4s3)OCO5)CC2)cc1 | -11.2 |
| CCOC(=O)C1(CCCc2ccccc2)CCN(C(=O)[C@@H]2C[C@@H](C)NC(=S)N2)CC1 | -25.1 |
| C=CCn1c(SCC(=O)NCc2ccco2)nnc1-c1ccc2ccccc2n1 | -28.2 |
| Cc1ccc(S(=O)(=O)N2CCOC23CCN(C(=O)c2cc(Cl)ccc2Cl)CC3)cc1 | -47.6 |
| CC1CCCN(C(=O)NC(=O)c2ccc(Cl)cc2)C1 (stereo not shown) | 3.85 |
| Cc1ccc2nc3c(cc(C(=O)NCCc4ccccc4)c(=N)n3CC3CCCO3)c(=O)n2c1 (stereo not shown) | -76.9 |
| COc1ccc(NC(=O)N(CCN2CCCC2)Cc2cc3cc(OC)c(OC)cc3[nH]c2=O)cc1 | -4.32 |
| O=C(O)CCC(=O)N1CCc2cc(S(=O)(=O)NC3CCCc4ccccc43)ccc21 (stereo not shown) | -5.02 |
| O=C(Cc1c(O)c2ccccc2[nH]c1=O)NC1CCCCCC1 | 3.69 |
| O=C(c1ccccc1)c1cccn1CC(=O)N1CCCCCC1 | 5.2 |

| SMILES | hERG current change (%, negative = inhibition) at 10uM [%] |
| --- | --- |
| CC(C)C(NC(=O)c1ccccc1)C(=O)OCC(=O)N1CCN(c2ccccc2)CC1 (stereo not shown) | -2.47 |
| CC(=O)NCCC(=O)N(Cc1ccccc1)c1nc2c(C)cccc2s1 | -57.4 |
| COc1ccc2nc(C)cc(N/N=C/c3ccccc3)c2c1 | -17.1 |
| COc1cccc(CN2CCN(C3CSCCSC3)CC2CCO)c1 (stereo not shown) | -13 |
| CC(=O)c1sc(NC(=O)c2oc3ccc(F)cc3c2C)nc1C | 0.318 |
| O=[N+]([O-])c1cccc(S(=O)(=O)[N-]c2nc3ccccc3nc2-n2cc[n+](Cc3ccccc3)c2)c1 | -5.11 |
| COc1ccccc1-c1cc2nc(C)c(CCC(=O)NCc3ccco3)c(C)n2n1 | -43.1 |
| CC(=O)C(Sc1ccc2nnc(-c3ccc(F)cc3)n2n1)C(C)=O | 8.13 |
| COc1ccc(CNCc2ccc(C)cc2)c(OC)c1.O=C(O)C(=O)O | -31.3 |
| Cc1c(NC(=O)COC(=O)C2(c3ccccc3F)CCCC2)c(=O)n(-c2ccccc2)n1C | -1.01 |
| CC1CCCC(NC(=O)CSc2ccc(F)cc2)C1C (stereo not shown) | 18.7 |
| Cc1ccc(NC(=O)c2ccc(Cl)c(S(=O)(=O)N3CCCCC3)c2)nc1 | -23.4 |
| COc1ccc(NC(C)=O)cc1NC(=O)CN1CCN(CC(=O)Nc2ccccc2Cl)CC1 | -53.3 |
| C=CCC(=O)NC1CC(C)(C)Cc2c1cnn2-c1ccc(C)cc1 (stereo not shown) | -69.7 |
| C/C(=N/NS(=O)(=O)c1ccc(C)cc1C)c1ccc2c(c1)OCO2 | -2.58 |
| Cc1ccc(CNC(=O)C2CCCN2C(=O)Nc2ccccc2)cc1 (stereo not shown) | -8.61 |
| CCOC(=O)C1(CCc2ccccc2)CCN(C(=O)CCn2cnnn2)CC1 | -43.2 |
| CCc1ccc2[nH]c(=O)c(-c3ccccc3)c(O)c2c1 | 17.5 |
| CCOc1ccc(C(C(=O)NC2CCCC2)N(C(=O)c2snc(C(N)=O)c2N)C2CCCC2)cc1 (stereo not shown) | -51.1 |
| Cl.c1ccc(CCNCc2cccnc2)cc1 | -0.175 |
| O=C(NCc1ccccn1)C(=O)NCC1OCCN1S(=O)(=O)c1ccc(F)cc1 (stereo not shown) | 11.7 |
| COc1ccc(N2CCN(C(c3cc(OC)ccc3OC)c3nnnn3CC3CCCO3)CC2)cc1.Cl (stereo not shown) | -9.64 |
